From PubChem BioAssay (Tox21)
Unmarked numbers belong to inactive results. Results filed as inconclusive are left out. A call without a number means that no potency is given here. The source made the active and inactive calls. Unless noted, calls follow the shape of the dose curve; as a rule, active = well fitted curve in the direction sought with a large enough effect in the repeat runs; inconclusive = weak or mixed curves; inactive = no such curve, though single readings can be large; an effect the other way counts as inactive or inconclusive.

Legend:
[1] = qHTS assay for small molecule agonists of the p53 signaling pathway (AID 651631; calls by dose curve; also: nearly all actives have a fitted effect of over 15% in size; also: potency is read from the fitted curve at half-maximal effect)
Method in brief: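 Beta-lactamase reporter activity under p53 response elements was quantified in HCT-116 cells by FRET fluorescence, following 16 h incubation with test compounds at 37 °C and 2 h substrate development at room temperature.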

[2] = qHTS assay for small molecules that induce genotoxicity in human embryonic kidney cells expressing luciferase-tagged ATAD5 (AID 651632); also: nearly all actives have a fitted effect of over 15% in size
Method in brief: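 Concentration-response screen for ATAD5 upregulation in HEK293T luciferase reporter cells; 16 hr treatment at 37C, then luminescence after 30 min with Amplite at room temperature.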

[3] = qHTS assay for small molecule agonists of the p53 signaling pathway - cell viability (AID 651633; calls by dose curve;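 also: p53RE-bla HCT reporter cells with a stable beta-lactamase p53 reporter; series mostly up to about 83 µM; nearly all actives have a fitted effect of over 30% in size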)
Method in brief: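 p53RE-bla cells, seeded at 4,000 per well and rested 5 h at 37 C/5% CO2, received compounds in DMSO for 16 h at 37 C. CellTiter-Glo was then added, and luminescence was read after 30 min at room temperature to gauge cytotoxicity.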

[4] = qHTS assay for small molecules that induce genotoxicity in human embryonic kidney cells expressing luciferase-tagged ATAD5 - cell viability (AID 651634; calls by dose curve; also: nearly all actives have a fitted effect of over 25% in size)
Method in brief: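 15.5 hr compound or vehicle exposure of HEK293T cells expressing luciferase-tagged ATAD5 at 37C; live-cell protease activity is read by fluorescence after 30 min of CellTiter-Fluor.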

[5] = qHTS assay for small molecule disruptors of the mitochondrial membrane potential - cell viability (AID 720634; calls by dose curve;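 also: human HepG2 liver cancer cells; series mostly up to about 83 µM; nearly all actives have a fitted effect of over 20% in size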)
Method in brief: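 In this qHTS format, HepG2 cells plated overnight were pinned with compound, incubated 1 hr, and assayed for ATP luminescence with CellTiter-Glo after m-MPI dye addition.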

[6] = qHTS assay for small molecule disruptors of the mitochondrial membrane potential (AID 720635); also: potency is read from the fitted curve at half-maximal effect
Method in brief: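 HepG2 cells (2,000/well) attached overnight at 37C, then took compound for 1 hr at 37C, 5% CO2. Mito-MPS dye was added for 30 min; fluorescence was read at 490/535 nm (monomers) and 540/590 nm (aggregates).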

[7] = qHTS assay to test for compound auto fluorescence at 535 nm (green) in HepG2 cells (AID 720675)
[8] = qHTS assay to test for compound auto fluorescence at 460 nm (blue) in HEK293 cells (AID 720678)
Method in brief: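 Intrinsic compound fluorescence is recorded in live HEK293 cultures after overnight incubation at 37C, 5% CO2, using excitation 405 nm and emission 460 nm. Values are referenced to triamterene.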

[9] = qHTS assay to test for compound auto fluorescence at 590 nm (red) in HEK293 cells (AID 720679)
Method in brief: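 Red autofluorescence, HEK293 cells: 2,000 cells/well; attach 4-5 hr 37C; add 23 nL cpd or DMSO; incubate o/n 37C 5% CO2; read Ex540/Em590; Rose Bengal sodium reference.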

[10] = qHTS assay to test for compound auto fluorescence at 535 nm (green) in HEK293 cells (AID 720680)
[11] = qHTS assay to test for compound auto fluorescence at 460 nm (blue) in HEK293 cell free culture (AID 720681)
Method in brief: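 Test compounds were pinned into cell-free culture medium (DMEM with 10% FBS) and fluorescence was read directly at Ex/Em 405/460 nm. Signals were expressed as fluorescence equivalents of triamterene, with DMSO vehicle as control.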

[12] = qHTS assay to test for compound auto fluorescence at 535 nm (green) in HEK293 cell free culture (AID 720682)
Method in brief: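 Each library compound, or DMSO control, is added by pintool to medium alone, comprising DMEM and 10% FBS. Emission at 535 nm following 485 nm excitation is quantified against fluorescein.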

[13] = qHTS assay to test for compound auto fluorescence at 590 nm (red) in HEK293 cell free culture (AID 720683)
Method in brief: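 Tox21 10K library compounds were pinned into cell-free DMEM with 10% FBS and fluorescence was read at excitation 540 nm. Activity is expressed as Rose Bengal sodium equivalency.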

[14] = qHTS assay to test for compound auto fluorescence at 590 nm (red) in HepG2 cell free culture (AID 720684)
Method in brief: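 Ex 540 / Em 590 nm read of compound in cell-free MEM (10% FBS). Rose Bengal sodium reference.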

[15] = qHTS assay to test for compound auto fluorescence at 460 nm (blue) in HepG2 cell free culture (AID 720685)
Method in brief: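 Cell-free plates of MEM plus 10% FBS received 23 nL compound or DMSO vehicle; blue-channel (405/460 nm) intensity scored against triamterene as reference fluorophore.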

[16] = qHTS assay to test for compound auto fluorescence at 535 nm (green) in HepG2 cell free culture (AID 720686)
[17] = qHTS assay to test for compound auto fluorescence at 460 nm (blue) in HepG2 cells (AID 720687)
Method in brief: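 Cells (2,000/well in MEM with 10% FBS) attached overnight at 37 C, then were exposed to compound or DMSO for 1 hr at 37 C, 5% CO2. Fluorescence read at Ex/Em 405/460 nm, expressed as triamterene-equivalent signal.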

[18] = molecular target: Glucocorticoid receptor (Homo sapiens) (UniProt P04150); test: qHTS assay to identify small molecule agonists of the glucocorticoid receptor (GR) signaling pathway (AID 720691; active = well fitted activation curve with a large enough effect in the signal ratio in the repeat runs, not every such curve was filed as active; the % refers to the signal ratio)
Glucocorticoid receptor (Homo sapiens), sequence (P04150 whole entry, looked up): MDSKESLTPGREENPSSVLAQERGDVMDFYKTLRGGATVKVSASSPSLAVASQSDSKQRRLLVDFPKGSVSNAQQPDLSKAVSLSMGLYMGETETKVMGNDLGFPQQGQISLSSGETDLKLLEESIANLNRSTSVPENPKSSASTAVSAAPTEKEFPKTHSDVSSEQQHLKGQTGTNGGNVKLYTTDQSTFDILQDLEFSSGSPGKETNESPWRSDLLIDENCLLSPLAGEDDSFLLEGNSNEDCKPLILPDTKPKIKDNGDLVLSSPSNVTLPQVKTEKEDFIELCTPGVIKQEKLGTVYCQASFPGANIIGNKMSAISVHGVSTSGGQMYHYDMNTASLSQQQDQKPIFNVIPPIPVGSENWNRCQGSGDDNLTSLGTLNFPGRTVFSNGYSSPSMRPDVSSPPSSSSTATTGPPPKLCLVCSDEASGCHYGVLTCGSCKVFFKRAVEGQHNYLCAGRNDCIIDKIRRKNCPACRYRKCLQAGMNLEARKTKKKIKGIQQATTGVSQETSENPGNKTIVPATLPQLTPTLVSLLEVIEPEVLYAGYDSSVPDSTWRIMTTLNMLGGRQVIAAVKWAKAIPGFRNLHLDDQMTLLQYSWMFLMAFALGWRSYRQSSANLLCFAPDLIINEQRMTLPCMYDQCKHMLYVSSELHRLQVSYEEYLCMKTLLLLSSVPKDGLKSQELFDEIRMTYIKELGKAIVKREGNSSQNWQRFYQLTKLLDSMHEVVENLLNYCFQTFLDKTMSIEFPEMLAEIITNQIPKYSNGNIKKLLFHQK
Method in brief: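 Measures GR pathway activation through a GRE-beta-lactamase reporter stably integrated in HeLa cells, with 18 h compound treatment at 37 C and fluorescence detection using a FRET substrate.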

[19] = qHTS assay to test for compound auto fluorescence at 590 nm (red) in HepG2 cells (AID 720674)
Method in brief: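 Intrinsic compound fluorescence in the red window (Ex/Em 540/590 nm) is measured in attached HepG2 cells exposed for 1 hr, DMSO vehicle as baseline, benchmarked to Rose Bengal sodium.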

[20] = molecular target: Glucocorticoid receptor (Homo sapiens) (UniProt P04150); test: qHTS assay to identify small molecule antagonists of the glucocorticoid receptor (GR) signaling pathway (AID 720692; active = well fitted inhibition curve with a large enough effect in the signal ratio in the repeat runs, not every such curve was filed as active; the % refers to the signal ratio)
Method in brief: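 Tox21 10K library screened in concentration-response for blockade of dexamethasone (5 nM final)-induced GRE-bla reporter activity in HeLa cells; 18 h treatment, fluorescence read.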

SMILES | Potency [1] | Potency [2] | Potency [3] | Potency [4] | Potency [5] | Potency [6] | outcome [7] | Potency [8] | outcome [9] | outcome [10] | Potency [11] | outcome [12] | outcome [13] | outcome [14] | Potency [15] | outcome [16] | Potency [17] | Potency [18] | outcome [19] | Potency [20]
CCOC(=O)C(C)Oc1ccc(Oc2nc3ccc(Cl)cc3o2)cc1 (stereo unspecified) | inactive | inactive | inactive | inactive | inactive | inactive | inactive | inactive | inactive | inactive | inactive | inactive | inactive | inactive | inactive | inactive | inactive | inactive | – | –
CC1CC(O)CC(C)(C)C1 (stereo unspecified) | inactive | inactive | inactive | inactive | inactive | inactive | inactive | inactive | inactive | inactive | inactive | inactive | inactive | inactive | inactive | inactive | inactive | inactive | – | –
C/C=C(\C)C(=O)OCCC(C)CCC=C(C)C (stereo unspecified) | inactive | inactive | inactive | inactive | inactive | inactive | inactive | inactive | inactive | inactive | inactive | inactive | inactive | inactive | inactive | inactive | inactive | inactive | inactive | inactive
CCC(=O)Oc1ccc(/C(CC)=C(\CC)c2ccc(OC(=O)CC)cc2)cc1 | 15.4 µM (active) | inactive | inactive | inactive | inactive | 8.63 µM (active) | inactive | inactive | inactive | inactive | inactive | inactive | inactive | inactive | inactive | inactive | inactive | – | – | –
CC(=O)Nc1ccccc1C | inactive | inactive | inactive | inactive | inactive | inactive | inactive | inactive | inactive | inactive | inactive | inactive | inactive | inactive | inactive | inactive | inactive | inactive | – | inactive
CNC(=O)N(c1ccccc1)c1ccccc1 | inactive | inactive | inactive | inactive | inactive | – | inactive | inactive | inactive | inactive | inactive | inactive | inactive | inactive | inactive | inactive | inactive | – | inactive | –
O=C(O)c1ccc(CO)o1 | inactive | inactive | inactive | inactive | inactive | inactive | inactive | inactive | inactive | inactive | inactive | inactive | inactive | – | inactive | inactive | inactive | – | inactive | –
